Measurements from PubChem BioAssay AID489025 (Southern Research Specialized Biocontainment Screening …, 2010).
About 790 (34%) of roughly 2,300 compounds were called active. No rule for the calls is given here. The list shows a part of the results. Results with a measured potency or affinity are listed apart.

experiment: THP-1 cell cytotoxicity, dose response, cytotoxicity control for non-replicating M. tuberculosis project (AID 489025); settings: THP-1 cell viability; series mostly up to 40 µM

SMILES	outcome
O=C(CCNc1ccc(Cl)cc1)c1cccs1	inactive
Cc1occc1-c1nnc(-c2cc([N+](=O)[O-])cc([N+](=O)[O-])c2)o1	inactive
Cc1cc(NC(=O)c2cc([N+](=O)[O-])cc([N+](=O)[O-])c2)no1	inactive
CCOC(=O)c1ccc(N=C(CC)c2c(O)n(C)c(=O)n(C)c2=O)cc1	inactive
O=C1OC(/C(=C\Nc2cc(Cl)ccc2O)[N+](=O)[O-])c2ccccc21 (stereo unspecified)	inactive
CS(=O)(=O)Cc1nc2ccccc2oc1=O	inactive
COc1cccc2cc(-c3nc4ccccc4o3)c(=O)oc12	inactive
O=C(OCC(=O)N1CCCC1)c1cc(Br)ccc1Cl	inactive
CC12CC3CC(C)(C1)CC(C(=O)N1CCCC1)(C3)C2	inactive
OC(COc1ccc2ccccc2c1Br)Cn1ccnc1 (stereo unspecified)	inactive
CCOc1ccc(Cn2c(=O)oc3ccccc32)cc1	inactive
CCOC(=O)COc1ccc2c(c1)c(C(C)=O)c(C)n2Cc1ccccc1	inactive
O=C(COc1ccccc1)NCCSCc1ccc(Cl)cc1	inactive
OC(COc1ccccc1Cl)CN1CCN(CC(O)COc2ccccc2Cl)CC1 (stereo unspecified)	inactive
O=C(OCC#CCSc1nnc(-c2ccncc2)o1)c1cccs1	inactive
COc1ccc(COc2cccc(C=O)c2)cc1	inactive
CCCCn1c(=O)c(C(=O)Nc2nnc(C(C)C)s2)c(O)c2ccccc21	inactive
CCOC(=O)Cc1csc(NC(=O)COc2ccc3c(c2)CCC3)n1	inactive
CCCNC(=O)N1CCC(c2ccc3c(c2)OCO3)CC1	inactive
CCOC(=O)C1CCCc2c1[nH]c1c(C(N)=O)cccc21 (stereo unspecified)	inactive
O=C(OCC#CCSc1nc2ccccc2o1)c1ccco1	inactive
O=C(COC(=O)c1cc(Cl)ccc1O)c1ccc2c(c1)OCO2	inactive
C/C(=N\O)c1cc(Cl)ccc1O	inactive
CCOC(=O)COc1ccc2c(=O)cc(-c3ccccc3)oc2c1	inactive
CN(C)c1ccc(/C=C2\N=C(C(C)(C)C)OC2=O)cc1	inactive

SMILES	outcome
O=c1c2c([N+](=O)[O-])cc([N+](=O)[O-])cc2nc2ccccn12	inactive
O=C(OCc1cccc([N+](=O)[O-])c1)c1ccc2ccccc2n1	inactive
CSc1ccc(CNc2ncc(-c3cccc([N+](=O)[O-])c3)n2C)cc1	inactive
N[C@@H](Cc1ccccc1)c1nnc(SC/C=C/c2ccccc2)o1	inactive
O=C(COc1ccccc1)Nc1nnc(-c2ccc3c(c2)CCCC3)o1	inactive
O=C(Nc1nnc(-c2ccc3c(c2)CCCC3)o1)c1c(F)cccc1F	inactive
Cc1cccc(C(=O)Nc2nnc(-c3cccnc3)o2)c1	inactive
CCOc1ccc(-c2nnc(NC(=O)CCCOc3cccc(C)c3)o2)cc1	inactive
CCOc1ccccc1C(=O)OCC(=O)Nc1nnc(-c2ccccc2)o1	inactive
CCOc1ccc(C(=O)Nc2nnc(C3=COCCO3)o2)cc1	inactive
COc1ccc(C(=O)COC(=O)c2ccccc2O)c(OC)c1	inactive
O=Cc1ccc(OC2OCCOC2Oc2ccc(C=O)cc2)cc1 (stereo unspecified)	inactive
O=C(CCN1CCN(C/C=C/c2ccccc2)CC1)Nc1ccc(Cl)cc1	inactive
COc1ccccc1C(=O)OCC(=O)Nc1ccc(Cl)cn1	inactive
C=CCOC(=O)c1ccc(-n2cnc(C)n2)nc1	inactive
NC(=O)CN1CCN(C2CC(=O)N(CCc3ccccc3)C2=O)CC1 (stereo unspecified)	inactive
COc1cccc(C(=O)OCC(=O)Nc2nnc(-c3ccccc3)o2)c1	inactive
O=C(Nc1nnc(-c2ccc(Cl)cc2)o1)C1=COCCO1	inactive
O=C(Nc1nnc(-c2ccc(Cl)cc2)o1)c1cccc(N2C(=O)CCC2=O)c1	inactive
O=C(COc1ccccc1)Nc1nnc(-c2ccc(Cl)cc2)o1	inactive
Cc1ccc(C(=O)Nc2nnc(-c3ccncc3)o2)cc1	inactive
O=C(COC(=O)CC12CC3CC(CC(C3)C1)C2)Nc1cccnc1Cl	inactive
CCc1ccc(N=CC2=C(O)CC(c3ccco3)CC2=O)cc1 (stereo unspecified)	inactive
C(=C\c1ccccc1)/CSc1nc2ncccc2[nH]1	inactive
CCOC(=O)C1CCCN(Cc2ccc(OCc3ccccc3)cc2)C1 (stereo unspecified)	inactive

SMILES	outcome
CCOC(=O)c1ccc(COC(=O)c2ccc(-c3nnc(-c4ccccc4)o3)cc2)o1	inactive
CCC(=O)c1ccc(OCc2ccc(C(=O)OC)cc2)cc1	inactive
CCOC(=O)C1CCN(Cc2ccc(-c3ccccc3)cc2)CC1	inactive
COc1ccccc1N=Cc1nc(-c2ccccc2)oc1OC(C)=O	inactive
Brc1ccc(OCCCCN2CCCCC2)cc1	inactive
CN(CCOCCOc1ccc(F)cc1)Cc1ccccc1	inactive
Cc1ccc(NC(=O)ON=C2CCCC2)cc1	inactive
O=C(COc1ccc(Cl)cc1)Nc1ccc2[nH]ncc2c1	inactive
Cc1ccc(NC(=O)COc2ccccc2)cc1Cl	inactive
CCOc1ccccc1OC(=O)c1cc2ccccc2oc1=O	inactive
Cc1cccc(OCCCCc2c(C)n[nH]c2C)c1	inactive
Cc1ccc(C(=O)NCCOc2cccc(C)c2)cc1	inactive
CCCCOC(=O)c1ccc(OC(=O)c2cccnc2)cc1	inactive
COc1ccc(Cl)cc1N=Cc1c(O)c2ccccc2oc1=O	inactive
COc1ccc(OC(=O)c2cc3cc(Cl)ccc3oc2=O)cc1	inactive
Cc1ccc(NC(=O)CO/N=C/c2ccc(N(C)C)cc2)cc1	inactive
COc1ccc(CC(=O)OCC(=O)Nc2ccc(Br)cc2)cc1	inactive
Cc1ccc(CCC(=O)Nc2ccccc2F)s1	inactive
O=C(Nc1nnc(-c2ccc(Br)cc2)o1)c1ccco1	inactive
Cc1cccc(NC(=O)COc2ccc(Br)cc2)n1	inactive
O=C(Nc1nnc(-c2ccc(Br)cc2)o1)C1=COCCO1	inactive
Cc1ccccc1C(=O)Nc1nnc(-c2ccco2)o1	inactive
O=C(COC(=O)c1ccc([N+](=O)[O-])s1)Nc1ccc(Cl)cn1	inactive
O=C(Nc1ccccc1F)c1ccc(Br)o1	inactive
O=C(Nc1nnc(-c2ccco2)o1)c1cccc2ccccc12	inactive

SMILES	outcome
Fc1ccc(COc2ccc(-c3nnco3)cc2)cc1	inactive
Cc1ccc(C(=O)OCC(=O)N2CCCCCC2)c(O)c1	inactive
COc1ccc(-c2nc3ccc(C)cc3c(=O)o2)cc1OC	inactive
CC1(C)CC(=O)C(C2NCCc3ccccc32)=C(O)C1 (stereo unspecified)	inactive
C/C(CC(=O)Nc1ccc(C)c(Cl)c1)=N\NC(=O)c1ccco1	inactive
CCOC(=O)c1cc(COc2cc(Cl)cc(Cl)c2)on1	inactive
CCOc1ccc(NC(=O)CCC(=O)N/N=C/c2ccc([N+](=O)[O-])s2)cc1	inactive
Cc1nc2ccc(NC(=O)c3ccc([N+](=O)[O-])cc3[N+](=O)[O-])cc2s1	inactive
COc1cccc2cc(C(=O)NCc3ccc(F)cc3)c(=N)oc12	inactive
CC1Cc2cc(/C=C3/SC(=S)NC3=O)ccc2O1 (stereo unspecified)	inactive
CC(C)(O)C#Cc1ccc(C(=O)Nc2ccc3c(c2)OCO3)s1	inactive
CC(C)n1c(=S)[nH]c2ccccc2c1=O	inactive
CCC(C)(C)NC(=O)c1ccc(Br)o1	inactive
O=C(Nc1ccccc1)c1ccc(Br)o1	inactive
O=C(O)c1ccccc1C(=O)NNc1ccc(F)cc1	inactive
O=C(NNc1ccc([N+](=O)[O-])cc1)c1ccccc1Cl	inactive
CCOC(=O)COc1ccc(C(=O)NC2CCCCC2)cc1	inactive
O=C(O)c1ccccc1C(=O)NNc1ccc(Cl)cc1	inactive
COc1ccc(C(=O)NN/C(C)=C/C(=O)c2ccccc2)cc1	inactive
O=C(COC(=O)C1CCCCC1)Nc1ccccc1OC(F)F	inactive
NC(=O)/C(=N\OC(=O)c1ccco1)c1nc(-c2ccc(Br)cc2)cs1	inactive
O=C(OCc1cccc(F)c1)c1ccc2c(=O)n3c(nc2c1)CCC3	inactive
Cc1ccc(/C=C2/C(=O)NC(=O)N(CCc3ccc(F)cc3)C2=O)s1	inactive
Cc1ccc(NC(=O)CN(C)C2CCCCC2)cc1Br	inactive
O=C(OCCCCN1C(=O)c2ccccc2C1=O)c1ccc(Br)o1	inactive

SMILES	outcome
Nn1c(SCCOc2ccc(Cl)cc2)nnc1-c1cccnc1	inactive
O=C(Nc1nc2ccccc2n1CCN1CCCC1)c1ccc(Cl)cc1	inactive
Cc1ccc(CC(=O)Nc2ccc(Cl)cn2)cc1	inactive
Cn1[nH]c(-c2ccccc2)c(/C=N/O)c1=O	inactive
Clc1ccc(Cc2nnc(-c3cccs3)o2)cc1	inactive
c1cncc(-c2noc(CC3CCCCC3)n2)c1	inactive
CCOC(=O)C(=NCCOC)NNc1cc(Cl)ccc1Cl	inactive
CCOc1cccc2cc(C(=O)NCc3ccccc3)c(=N)oc12	inactive
CCc1c(C)c2ccc(OCC(=O)OC)cc2oc1=O	inactive
Cc1cccc2nc(-c3cccnc3)c(NCCC(C)C)n12	inactive
CSc1nn(-c2ccc(C(=O)OCC(=O)NC(=O)NC(C)C)cc2)c(=S)s1	inactive
CC(=O)Oc1c(-c2ccco2)oc2ccccc2c1=O	inactive
N/C(=N\OC(=O)c1cccc(Br)c1)c1ccc([N+](=O)[O-])cc1	inactive
CCOC(=O)COn1c(-c2cccc(Cl)c2)nc2ccc([N+](=O)[O-])cc21	inactive
O=c1c2cc(Cl)ccc2nc(-c2ccccc2Cl)n1O	inactive
Cc1nc2ccc(Cl)cc2nc(C)/c1=N\O	inactive
O=[N+]([O-])c1ccc2nc(SCc3cn4cc(Cl)ccc4n3)[nH]c2c1	inactive
O=c1c2c([N+](=O)[O-])cc([N+](=O)[O-])cc2sn1-c1ccc(Br)cc1	inactive
O=C(Oc1cccc([N+](=O)[O-])c1)c1ccc2c(=O)n3c(nc2c1)CCC3	inactive
CC(=O)c1cc2c(ccc3ccccc32)oc1=O	inactive
CCOc1ncccc1C(=O)OCC(=O)N1CCc2ccccc21	inactive
